# Measured values published in PubChem BioAssay (NCI).
# The panel holds about 83,000 compounds, 20% with a hit somewhere; the sample as a whole holds those more often.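 Each cell line was grown in a 96-well plate and treated with one concentration of compound for 48 hours. Values below 10 were considered active.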 Unmarked numbers belong to inactive results. The source made the active and inactive calls.
# Tested on: MDA-MB-435 melanoma
# Assay: NCI-60 one-dose screen, 48 h (100 = growth as untreated, 0 = no growth, -100 = all killed)
# Settings: 10 µM unless noted
# Protocol: Growth inhibition of the MDA-MB-435 human Melanoma tumor cell line is measured as a screen for anti-cancer activity. Cells are grown in 96 well plates and exposed to the test compound for 48 hours. Compounds are tested at a single concentration, which is 10^-5 M for most compounds. The reported endpoint is percent growth (GI% or GIPRCNT), where numbers from 0 - 100% represent growth inhibition, and numbers from -100% - 0 represent cell death. For example, a value of 40 represents 60% growth inhibition. A value of 0 means no net growth occurred over the course of the experiment. A value of -40 indicates 40% of cells at the beginning of the experiment died by the end of the experiment. A value of -100 means all cells are dead at the end of the experiment.
# NCI-60 Human Tumor Cell Lines Screen was performed using the standard one-dose NCI protocol, which is described in more detail at https://dtp.cancer.gov/discovery_development/nci-60/default.htm.
# Compounds with GIPRCNT values below 10 were considered active. Activity score was based on GIPRCNT using the following formula: […]
# Score is 0 for GIPRCNT values of 100 or above, 50 for GIPRCNT values of 0, and 100 for GIPRCNT values of -100.
row,Structure (SMILES),growth
1,CC(C)=CCc1c2c(c(O)c3c1O[C@]14C(=C[C@@H]5C[C@H]1C(C)(C)O[C@@]4(C/C=C(/C)C(=O)O)C5=O)C3=O)CC(O)C(C)(C)O2 (stereo not given in full),-16% (active)
2,COc1cc(C(=O)c2cc(C(C)=O)c3c4ccccc4ccn23)cc(OC)c1OC,5.4% (active)
3,CC(C)=CCc1c(O)c(CC=C(C)C)c2c(c1O)C(=O)C1=C[C@@H]3C[C@H]4C(C)(C)O[C@@](C/C=C(\C)C(=O)O)(C3=O)[C@@]14O2,-5.58% (active)
4,O=C(CN1C(=O)S/C(=C\c2ccccc2)C1=O)Nc1ccc(C(=O)/C=C/c2cc3ccccc3nc2Cl)cc1,82.9%
5,CNC(=O)c1cc(Oc2ccc3nc(NC(=O)c4cccc(C(F)(F)F)c4)sc3c2)ccn1,95.1%
6,CC(C)N=C(N/C(N)=N/c1nc2ccccc2s1)NC(C)C,35.9%
7,Nc1ccc(-c2nnc(SCc3ccc(O)c4ncccc34)n2-c2ccccc2)cc1,14.8%
8,Oc1ccc(CSc2nnc(-c3cnccn3)o2)c2cccnc12,13.1%
9,C=C1C(=O)O[C@@H]2/C=C(/C)C3=CC(=O)[C@@](C)(C[C@H](OC(=O)/C(C)=C\C)[C@@H]12)O3,-59% (active)
10,COc1ccc(Cn2cc3c(c2-c2ccccc2)CCCc2cnoc2-3)cc1,-11.2% (active)
11,Fc1ccccc1/C=C(/C1=NCCN1)n1cnc2ccccc21,96.2%
12,CC(C)c1nn(-c2ccccc2)c(N2CCCCC2)c1/C=N/NC(N)=S,97.5%
13,COc1cc(C2CC(c3ccc(Nc4nc(NCCO)nc(Nc5ccc(Cl)cc5)n4)cc3)=Nc3c(N)nc(N)nc3N2)cc(OC)c1OC (stereo not given),74.6%
14,O=C(/C=C1\C=CN(CCCCO)c2ccccc21)n1ccc2ccccc21,106%
15,COC[C@]12CC[C@@H](C)[C@H](C)[C@H]1C1=CC[C@@H]3[C@@]4(C)CCCNC(C)(C)[C@@H]4CC[C@@]3(C)[C@]1(C)CC2,9.61% (active)
16,Nc1ccc(-c2nnc(SCc3ccc(O)c4ncccc34)o2)cc1,7.57% (active)
17,CCOC(=O)/C=c1\sc2n(c1=O)C1C(NN=2)N(CC)C(=O)N1CC (stereo not given),-17.8% (active)
18,C=CCn1c(SCC(=O)Nc2cccc(C(=O)/C=C/c3ccccc3)c2)nc2ccccc2c1=O,82.9%
19,COc1cc2c3c(n(CCCNC4CCC4)c(=O)c2cc1OC)-c1cc2c(cc1C3=O)OCO2,-65.7% (active)
20,O=C(NCCCNc1cc(-c2cn(-c3ccccc3)nc2-c2cccc(O)c2)ccn1)Nc1cc(C(F)(F)F)cc(C(F)(F)F)c1,75.3%

row,Structure (SMILES),growth
1,COc1ccc(-c2nnc(SCc3ccc(O)c4ncccc34)o2)cc1,24%
2,C=CCn1c(SCC(=O)Nc2cccc(C(=O)/C=C/c3ccccc3Cl)c2)nc2ccccc2c1=O,89.1%
3,O=C1c2c(c3c4cccnc4[nH]c3c3ccc4ccccc4c23)C(=O)N1CCN1CCOCC1,67.7%
4,CCn1c2ccc(/C=N/OCCCN(C)C)cc2c2cc(/C=N/OCCCN(C)C)ccc21,-48.9% (active)
5,COc1cc(/C=C/C(=O)c2ccc(NC(=O)CSc3nnc(-c4ccc5nc(-c6ccccc6)[nH]c5c4)o3)cc2)cc(OC)c1OC,94.1%
6,N#Cc1c(-c2cccs2)cc(-c2cnccn2)nc1SCC(=O)NNC(=S)Nc1ccc(F)cc1,101%
7,COc1cc(CNC(=O)Cc2ccccc2[N+](=O)[O-])ccc1OCC(=O)NO,106%
8,CCN1C/C(=N\S(=O)(=O)c2ccccc2)N(CC)C1=S,101%
9,C#Cc1ccc(NC(=O)c2ccc(/C=C/C(=O)c3nccn3C)cc2)c(F)c1,27.9%
10,O=C(Nc1ccccc1)Nc1nc2ccc([N+](=O)[O-])cc2s1,2.4% (active)
11,O=C(Nc1cccc(Cl)c1)Nc1nc2ccc(-c3cccc4ccccc34)cc2s1,54.3%
12,NNC(=O)c1sc2nc(-c3cnccn3)cc(-c3cccs3)c2c1N,100%
13,N/C(=N\OC(=O)CSc1nc2ccccc2s1)c1ccc2ccccc2c1,104%
14,O=C(CSc1ccc(-c2nc3ccccc3[nH]2)cn1)N1CCN(c2ccccc2F)CC1,53.9%
15,Cc1cc(O)c(=O)cc2c1C[C@H]1CC(C)(C)/C=C/C[C@]3(C)Oc4cc(=O)c(O)cc(C)c4C[C@H]3C[C@H](O)[C@@]1(C)O2,15.7%
16,CCN1C(=O)N(CC)C2SC(N/N=C/c3ccc(F)cc3)=NC21 (stereo not given),-35.8% (active)
17,Cc1cc(F)cc(NS(=O)(=O)c2ccc(-c3cnc(C4CC4)o3)cc2)c1,-20.9% (active)
18,COc1cc2c3c(n(CCCNC4CCCCC4)c(=O)c2cc1OC)-c1cc2c(cc1C3=O)OCO2,102%
19,CC[C@@](C)(NC(=O)C(C)(C)NC(=O)[C@@H](NC(=O)[C@@H]1CCCN1C(=O)C(C)(C)NC(=O)[C@H](CC(C)C)NC(=O)CNC(=O)C(C)(C)NC(=O)[C@@H](NC(=O)C(C)(C)NC(=O)[C@H](CCC(N)=O)NC(=O)[C@H](C)NC(=O)C(C)(C)NC(=O)[C@H](C)NC(=O)C(C)(C)NC(=O)[C@@H]1CCCN1C(=O)C(C)(C)NC(C)=O)C(C)C)C(C)C)C(=O)N[C@@H](CCC(N)=O)C(=O)N[C@@H](CCC(N)=O)C(=O)N[C@H](CO)Cc1ccccc1,4.98% [4.25 µM] (active)
20,C=C(C)C(=O)O[C@H]1C[C@@]2(C)OC(=CC2=O)/C(CO)=C\[C@H]2OC(=O)C(=C)[C@H]12,-71% (active)
